# In PMC5540273 (PLoS ONE, 2017):
# Experiments:
# Details in all cases: concentration: 1 μM, replicates: in singlicate; n = 1
# [1] = test system: T1, RSK4(Kin.Dom.1-N-terminal)
# T1 construct: gene RPS6KA6
# [2] = test system: T2, RSK4(Kin.Dom.2-C-terminal)
# T2 construct: gene RPS6KA6
# S6K1 = test system: S6K1
# SBK1 = test system: SBK1
# SGK2 = test system: SGK2
# SGK3 = test system: SGK3
# SGK = test system: SGK
# SIK2 = test system: SIK2
# SIK = test system: SIK
# SLK = test system: SLK
# SNARK = test system: T3, SNARK
# T3 construct: gene NUAK2
# SNRK = test system: SNRK
# SRC = test system: SRC
# SRMS = test system: SRMS
# SRPK1 = test system: SRPK1
# SRPK2 = test system: SRPK2
# SRPK3 = test system: SRPK3
# STK16 = test system: STK16
# STK33 = test system: STK33
# STK35 = test system: STK35
# 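Also: KINOMEscan kinase panel screen.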
SMILES,%Inh [1],%Inh [2],%Inh (S6K1),%Inh (SBK1),%Inh (SGK2),%Inh (SGK3),%Inh (SGK),%Inh (SIK2),%Inh (SIK),%Inh (SLK),%Inh (SNARK),%Inh (SNRK),%Inh (SRC),%Inh (SRMS),%Inh (SRPK1),%Inh (SRPK2),%Inh (SRPK3),%Inh (STK16),%Inh (STK33),%Inh (STK35)
O=C(O)C(F)(F)F.O=c1[nH]ccc2nc(N[C@@H]3CCNC3)nc(Nc3ccc4c(c3)S(=O)(=O)CC4)c12 [GSK2181306],97.8%,59%,92.7%,90.1%,91.7%,98.6%,97.2%,73%,18%,99.7%,99%,25%,48%,0%,92.1%,0%,88%,96.9%,100%,90.6%
Cc1ccc(O)cc1Nc1ccnc2ccc(C(C)(C)C)cc12 [GW856805],31%,1%,13%,53%,13%,1%,25%,0%,42%,12%,19%,34%,99.9%,19%,24%,8%,9%,43%,11%,0%
Nc1ncc(-c2cn[nH]c2)c2scc(-c3ccc4c(c3)CCN4C(=O)Cc3ccccc3)c12 [GSK2593067],0%,0%,8%,0%,0%,0%,0%,0%,59%,73%,10%,0%,69%,59%,44%,0%,0%,0%,2%,0%
CCOc1nccc(-c2c(-c3ccc(F)cc3)ncn2C2CCNCC2)n1 [SB-249175],41%,83%,16%,46%,34%,12%,29%,4%,2%,71%,82%,21%,0%,34%,8%,19%,1%,0%,4%,0%
CCNc1nccc(-c2c(-c3ccc(F)cc3)ncn2C2CCN(C)CC2)n1,13%,64%,0%,0%,5%,0%,14%,8%,0%,13%,0%,0%,9%,0%,16%,0%,0%,31%,2%,0%
COc1ccc(C)c(Nc2ccnc(Nc3ccc(-c4cnc[nH]4)cc3)n2)c1.Cl [GW784041],0%,0%,0%,0%,0%,12%,0%,71%,28%,70%,0%,0%,86%,0%,32%,0%,30%,15%,0%,12%
CS(=O)(=O)c1cccc(CNc2nc(Nc3ccc4c(c3)CCC(=O)N4)ncc2C(F)(F)F)c1,85%,0%,16%,67%,0%,2%,27%,23%,0%,20%,81%,0%,0%,0%,72%,0%,3%,93.2%,0%,0%
CNc1nccc(-c2ccc3c(N)n[nH]c3c2)n1 [GSK2206003],59%,24%,0%,36%,6%,38%,36%,9%,0%,69%,35%,0%,19%,11%,68%,5%,31%,34%,0%,0%
